According to the supplement of paper PMC4840960:
Where a name gives a salt, the structure may show the parent alone. ± gives the standard deviation of the averaged measurements.

How the values were obtained:
[1] = test system: E18 rat cortical neuron-glia co-culture; test: fiber score / MBP score (myelination specific beyond OL differentiation) (ratio); higher = more myelination-specific MBP alignment; details: treatment time: 8 days (DIV5-DIV13)
How it was run: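 Primary E18 rat cortical co-cultures (papain-dissociated, 20,000 cells/well on poly-d-lysine/laminin 96-well plates) received library compounds at 1 or 5 µM in myelination medium from DIV5 to DIV13. Cells were fixed in 4 % paraformaldehyde and immunostained for MBP and Olig2 with DAPI, and four 10X fields per well in duplicate wells were analysed. The read-out is fiber score (continuous MBP fiber length per Olig2+ nucleus) divided by MBP score (thresholded MBP area × intensity per Olig2+ nucleus).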

[2] = test system: E18 rat cortical neuron-glia co-culture; test: myelination (MBP fiber length per Olig2+ nucleus), % of 1 µM DAPT response (DMSO = 0) (% of DAPT); higher = more myelination, active = 50 or more; details: treatment time: 8 days (DIV5-DIV13)
How it was run: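 Primary E18 rat cortical co-cultures (papain-dissociated, 20,000 cells/well on poly-d-lysine/laminin 96-well plates) received library compounds at 1 or 5 µM in myelination medium from DIV5 to DIV13. Cells were fixed in 4 % paraformaldehyde and immunostained for MBP and Olig2 with DAPI, and four 10X fields per well in duplicate wells were analysed. Myelination was continuous straight MBP fiber length per Olig2+ nucleus, normalised to 0.1 % DMSO (0) and a 1 µM positive control (100).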

SMILES	fiber score / MBP score ([1]; 1 µM)	fiber score / MBP score ([1]; 5 µM)	myelination ([2]; 1 µM)	myelination ([2]; 5 µM)
CC(C)/N=c1\cc2n(-c3ccc(Cl)cc3)c3ccccc3nc-2cc1Nc1ccc(Cl)cc1 [Clofazimine]	0.742	0.962	-9.19 (inactive)	-8.06 (inactive)
C[C@]12CC[C@@H]3c4ccc(O)cc4CC[C@H]3[C@@H]1CC[C@@H]2O [Estradiol]	0.747	0.62	-24.6 (inactive)	-35.3 (inactive)
CC(N/C(=N\C#N)Nc1ccncc1)C(C)(C)C (centres undefined) [Pinacidil]	0.981	0.451	2.9 (inactive)	-19.7 (inactive)
O=C(O)c1cc(-c2ccc(F)cc2F)ccc1O [Diflunisal]	0.772	1.08	-4.48 (inactive)	6.86 (inactive)
O=c1[nH]c(=O)n(C2CCCO2)cc1F (centres undefined) [Tegafur]	0.967	0.729	-11.7 (inactive)	34.5 (inactive)
O=C1c2c(O)cc(O)cc2O[C@H](c2ccc(O)c(O)c2)[C@H]1O [Distylin]	0.8	1.16	-6.73 (inactive)	0.864 (inactive)
CN(C)CCC(c1ccc(Br)cc1)c1ccccn1 (centres undefined) [Brompheniramine]	0.611	0.693	-14.9 (inactive)	-12.4 (inactive)
CN[C@H]1CC[C@@H](c2ccc(Cl)c(Cl)c2)c2ccccc21 [Sertraline]	0.689 ± 0.18	3.18	-5.38 (inactive)	-24.9 (inactive)
CC1(C)O[C@@H]2[C@@H](CO[C@@]3(COS(N)(=O)=O)OC(C)(C)O[C@@H]23)O1 [Topiramate]	0.669	0.896	-20.2 (inactive)	-11.6 (inactive)
CCCSc1ccc2[nH]c(NC(=O)OC)nc2c1 [Albendazole]	0.797	0.0787	112	-37.4 (inactive)
C=C1/C(=C\C=C2/CCC[C@]3(C)[C@@H]([C@H](C)CCCC(C)(C)O)CC[C@@H]23)C[C@@H](O)C[C@@H]1O [Calcitriol]	0.737	0.531	-11.1 (inactive)	6.28 (inactive)
CCOC(=O)c1ccc(OC(=O)CCCCCNC(=N)N)cc1 [Gabexate]	0.709	0.799	-20.3 (inactive)	-14.2 (inactive)
CC(C[N+](C)(C)C)OC(N)=O (centres undefined) [Bethanechol]	0.372	0.379	-14.3 (inactive)	-14.6 (inactive)
Cc1cccc(Nc2ccccc2C(=O)O)c1C [Mefenamic Acid]	0.791	1.3	-6.36 (inactive)	38.7 (inactive)
CC(C)c1nc(CN(C)C(=O)N[C@H](C(=O)N[C@@H](Cc2ccccc2)C[C@H](O)[C@H](Cc2ccccc2)NC(=O)OCc2cncs2)C(C)C)cs1 [Ritonavir]	0.549	0.623	-20.5 (inactive)	-13.2 (inactive)
CC(=O)OCC(=O)[C@@]12OC(C)(C)O[C@@H]1C[C@H]1[C@@H]3C[C@H](F)C4=CC(=O)C=C[C@]4(C)[C@@]3(F)[C@@H](O)C[C@@]12C [Fluocinonide]	0.861	0.291	-38 (inactive)	-66.2 (inactive)
CCCCC[C@H](O)/C=C/[C@H]1[C@H](O)CC(=O)[C@@H]1CCCCCCC(=O)O [Alprostadil]	1.12	0.695	-1.94 (inactive)	-7.47 (inactive)
Nc1c2c(nc3c1CCC3)CCCC2 [Amiridine]	0.702	0.8	-26.8 (inactive)	-17.6 (inactive)
Cc1[nH]cnc1CN1CCc2c(c3ccccc3n2C)C1=O [Alosetron]	0.768	0.974	-18.2 (inactive)	-2.39 (inactive)
CCCc1c(OCCCCc2nnn[nH]2)ccc(C(C)=O)c1O	0.683	1	-11.5 (inactive)	1.2 (inactive)
Nc1ncn([C@@H]2O[C@H](CO)[C@@H](O)[C@H]2O)c(=O)n1 [Azacitidine]	0.686	0.777	3.99 (inactive)	12.8 (inactive)
CCc1cccc2c3c([nH]c12)C(CC)(CC(=O)O)OCC3 (centres undefined) [Etodolac]	0.706	1.38	-10.5 (inactive)	16.1 (inactive)
CCN1CCN(C(=O)N[C@@H](C(=O)N[C@@H]2C(=O)N3[C@@H]2SC(C)(C)[C@@H]3C(=O)O)c2ccccc2)C(=O)C1=O [Piperacillin]	0.703	0.948	-13.4 (inactive)	5.13 (inactive)
C[C@]12CC[C@@H]3c4ccc(OS(=O)(=O)O)cc4CC[C@H]3[C@@H]1CCC2=O [Estrone sulfate]	1.04	1.16	3.23 (inactive)	5.79 (inactive)
CN(C)[C@@H]1C(O)=C(C(N)=O)C(=O)[C@@]2(O)C(O)=C3C(=O)c4c(O)cccc4C[C@H]3C[C@@H]12 [Sancycline]	0.961	0.714	-12.5 (inactive)	-15 (inactive)
O=C(NCCN1CCOCC1)c1ccc(Cl)cc1 [Moclobemide]	0.601	0.881	-22.1 (inactive)	-5.22 (inactive)

SMILES	fiber score / MBP score ([1]; 1 µM)	fiber score / MBP score ([1]; 5 µM)	myelination ([2]; 1 µM)	myelination ([2]; 5 µM)
CC(=O)OCC(=O)[C@@]1(O)CC[C@H]2[C@@H]3CCC4=CC(=O)C=C[C@]4(C)[C@H]3[C@@H](O)C[C@@]21C [Prednisolone acetate]	0.826	0.704	-5.64 (inactive)	-10.6 (inactive)
CN1CCN(CC/C=C2/c3ccccc3Sc3ccc(S(=O)(=O)N(C)C)cc32)CC1 [Thiothixene]	0.826	1.29	-6.05 (inactive)	42.5 (inactive)
CC1=C(/C=C/C(C)=C/C=C/C(C)=C/C(=O)O)C(C)(C)CCC1 [Retinoic Acid]	0.93	0.533	-3.28 (inactive)	-10.5 (inactive)
N[C@@H](C(=O)N[C@@H]1C(=O)N2C(C(=O)O)=C(Cl)CS[C@H]12)c1ccccc1 [Cefaclor]	0.944	0.875	1.34 (inactive)	-10.6 (inactive)
CCCNCC(O)COc1ccccc1C(=O)CCc1ccccc1 (centres undefined) [Propafenone]	0.873	0.376	-1.52 (inactive)	-22.4 (inactive)
CCN1CCCC1CNC(=O)c1cc(S(=O)(=O)CC)ccc1OC (centres undefined) [Sultopride]	0.758	0.461	-20.9 (inactive)	-59.3 (inactive)
CCC1(c2ccccc2)C(=O)NCNC1=O [Primidone]	0.952	1.03	3.26 (inactive)	-3.74 (inactive)
O=C1[C@H](CC[C@H](O)c2ccc(F)cc2)[C@@H](c2ccc(O)cc2)N1c1ccc(F)cc1 [Ezetimibe]	0.641	0.648	-31.2 (inactive)	-37.1 (inactive)
CCCCNc1cc(C(=O)O)cc(S(N)(=O)=O)c1Oc1ccccc1 [Bumetanide]	0.846	0.859	-8.01 (inactive)	-11.3 (inactive)
Nc1ncnc2c1ncn2[C@@H]1O[C@H](CO)[C@@H](O)[C@H]1O [Adenosine]	1.08	0.875	-4.96 (inactive)	-4.36 (inactive)
CCC[C@@H]1C[C@@H](C(=O)N[C@@H]([C@H]2O[C@H](SC)[C@H](O)[C@@H](O)[C@H]2O)[C@@H](C)O)N(C)C1 [Lincomycin]	0.754	0.914	-22.9 (inactive)	7.24 (inactive)
Cn1c(=O)c2nc[nH]c2n(C)c1=O [Theophylline]	0.93	0.671	-7.88 (inactive)	-20.2 (inactive)
Cc1ccc(Cl)c(Nc2ccccc2C(=O)O)c1Cl [Meclofenamic acid]	0.788	0.864	-26 (inactive)	-2.96 (inactive)
CCCOc1ccc(C(=O)OCCN(CC)CC)cc1N [Proxymetacaine]	1.15	0.433	13.3 (inactive)	-12.1 (inactive)
O=C1C(CC[S+]([O-])c2ccccc2)C(=O)N(c2ccccc2)N1c1ccccc1 (centres undefined) [Sulfinpyrazone]	1.18	0.857	-0.801 (inactive)	-7.44 (inactive)
CN(C)CCC=C1c2ccccc2CCc2ccccc21 [Amitriptyline]	0.785	1.22	-0.648 (inactive)	30.2 (inactive)
C[C@H]1COc2c(C3(N)CC3)c(F)cc3c(=O)c(C(=O)O)cn1c23 [Pazufloxacin]	0.814	1.19	-22.4 (inactive)	17.6 (inactive)
CCCN(CCC)S(=O)(=O)c1ccc(C(=O)O)cc1 [Probenecid]	0.973	1.44	0.863 (inactive)	11.7 (inactive)
O=C(O)CCCc1ccccc1 [4-Phenylbutyric acid]	1.07	0.747	10.1 (inactive)	-8.79 (inactive)
CC(=O)Nc1nnc(S(N)(=O)=O)s1 [Acetazolamide]	0.846	0.99	-4.45 (inactive)	-1.11 (inactive)
COc1ccc(-c2oc3c(CC=C(C)C)c(O[C@@H]4O[C@H](CO)[C@@H](O)[C@H](O)[C@H]4O)cc(O)c3c(=O)c2O[C@@H]2O[C@@H](C)[C@H](O)[C@@H](O)[C@H]2O)cc1 [Icariin]	0.673	0.958	-14.4 (inactive)	-5.53 (inactive)
COCCOC(=O)C1=C(C)NC(C)=C(C(=O)OC(C)C)C1c1cccc([N+](=O)[O-])c1 (centres undefined) [Nimodipine]	0.486	0.338	-18.6 (inactive)	-24.9 (inactive)
CCN(CC)CC1CCCCN1CC(=O)N1c2ccccc2C(=O)Nc2cccnc21 (centres undefined) [Otenzepad]	0.774	0.692	-9.61 (inactive)	-15.6 (inactive)
CN(CCO)CC(O)Cn1cnc2c1c(=O)n(C)c(=O)n2C (centres undefined) [Jupal]	0.827	0.635	-7.05 (inactive)	-10.5 (inactive)
CN(C)[C@@H]1C(O)=C(C(N)=O)C(=O)[C@@]2(O)C(O)=C3C(=O)c4c(O)ccc(Cl)c4[C@@H](O)[C@H]3C[C@@H]12 [Demeclocycline]	0.946	0.666	-3.29 (inactive)	-12.1 (inactive)
